# The panel holds about 83,000 compounds, 20% with a hit somewhere; the sample as a whole holds those more often.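 Growth was measured after 48 h exposure to one concentration of compound in 96-well plates. Values under 10 count as active.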 A number with no mark means an inactive call. Activity calls are given as the source filed them.
# Legend:
# Test in all cases: NCI-60 one-dose screen, 48 h (100 = growth as untreated, 0 = no growth, -100 = all killed)
# Details in all cases: 10 µM
# [1] = test system: EKVX NSCLC
# [2] = test system: SN12C renal
# [3] = test system: UO-31 renal
# [4] = test system: TK-10 renal
# [5] = test system: ACHN renal
# [6] = test system: A498 renal
# [7] = test system: CCRF-CEM leukemia
# [8] = test system: MOLT-4 leukemia
# [9] = test system: SR leukemia
# [10] = test system: RPMI-8226 leukemia
# [11] = test system: OVCAR-8 ovarian
# [12] = test system: OVCAR-5 ovarian
# [13] = test system: OVCAR-4 ovarian
# [14] = test system: SK-OV-3 ovarian
# [15] = test system: IGROV1 ovarian
# [16] = test system: OVCAR-3 ovarian
# [17] = test system: HS 578T breast
# [18] = test system: NCI/ADR-RES ovarian
# [19] = test system: T-47D breast
# [20] = test system: CAKI-1 renal
Structure (SMILES),growth [1],growth [2],growth [3],growth [4],growth [5],growth [6],growth [7],growth [8],growth [9],growth [10],growth [11],growth [12],growth [13],growth [14],growth [15],growth [16],growth [17],growth [18],growth [19],growth [20]
COc1ccc(-c2cc(-c3ccc(N(C)C)cc3)c(C#N)c(N3CCCC3)n2)cc1,73.1%,89.2%,81.7%,85.4%,98.5%,106%,79.5%,81.2%,40.8%,38.7%,83.3%,64.8%,81.4%,72.7%,64.9%,105%,103%,61.8%,67%,–
O=C(Nc1cccc(Cl)c1)Nc1nccs1,98.1%,87.7%,89.9%,109%,98.5%,99.2%,83.2%,101%,78.5%,91.1%,97.9%,109%,90.6%,100%,97.5%,114%,115%,91%,–,–
CN1CCC(CNc2cc(C3(C(=O)Nc4cc(C(=O)Nc5ccc(Cl)c(C(F)(F)F)c5)ccc4F)CC3)ncn2)CC1,46.7%,78.8%,7.95% (active),84.5%,20.1%,96%,-23.9% (active),-37.5% (active),-26.7% (active),-32% (active),44.3%,71.6%,81.1%,45.9%,54.8%,29.4%,13.6%,86.7%,63.7%,–
Cc1nc2ccccc2c(N)c1-c1cc(C)c2c(C)nc3ccccc3c2n1,68.4%,57.9%,-95.7% (active),14.3%,-92.4% (active),-12.9% (active),-42.1% (active),-50.8% (active),-39.5% (active),-40.9% (active),-29.4% (active),32.4%,-64.1% (active),96.7%,-92% (active),-96.6% (active),-32.3% (active),43.8%,-20.4% (active),–
CC(C)=CCc1cc(O)cc2c1OC(C=C(C)C)C1=C2C(=O)C2=C(C1=O)S(=O)(=O)CCN2 (configuration not stated),50.2%,-44.1% (active),54%,122%,73.1%,103%,-11.9% (active),-43.2% (active),3.79% (active),51.4%,10.8%,152%,5.54% (active),84.7%,-0.954% (active),0.638% (active),70.3%,91.7%,-0.36% (active),–
O=C1C(=O)c2ccccc2C(O)=C1CCCc1ccc(C2CCCCCC2)cc1,24.9%,53.4%,24.2%,61%,38.6%,–,–,49.2%,38%,–,46.8%,82.6%,20.9%,48.8%,21%,51.5%,–,–,29%,-34.2% (active)
Cc1ccc(C(=O)Nc2cccc(F)c2)cc1NC(=O)C1(c2ncnc3[nH]ccc23)CC1,91.8%,91.2%,51.6%,132%,98.8%,105%,87.9%,72.7%,87.9%,83.2%,89.7%,83.6%,101%,91.1%,90.3%,103%,74%,92%,74.1%,–
CC(=O)n1c(-c2ccc(Cl)c(Cl)c2)cn(-c2ccc(Cl)cc2)c1=O,30.3%,46.9%,3.31% (active),54.4%,22.8%,4.91% (active),-26.3% (active),18.4%,0.989% (active),-10.9% (active),20.8%,42.4%,5.33% (active),19.1%,4.07% (active),3.73% (active),-15.5% (active),11.8%,-47.1% (active),–
